Consider 30 sequences from the OligoGym collection.
Further: reference of the scale not given here.

The first test has as its target TSC22D2. The test can be described thus: pooled miR-30 sensor sort-seq; sequence = guide strand. Particulars: shRNA.
As to TAAAACTTCCACTTCTTCTCTT, the sensor-assay potency score (higher = more potent) stood at 0.683.

As for TAGTATCGTCGACTTGCCCGAC, the sensor-assay potency score (higher = more potent) is -0.774.

Turning to TAGTATTCCATACACGTCCATC, the sensor-assay potency score (higher = more potent) was -1.07.

In the case of TATTCCATACACGTCCATCGGC, the sensor-assay potency score (higher = more potent) is -0.556.

For the sequence AAAACTTCCACTTCTTCTCTTA, the sensor-assay potency score (higher = more potent) came to 0.265.

Turning to TTAACAGTGCATTTTCTCGTTC, the sensor-assay potency score (higher = more potent) is -0.691.

In turn, TTCTCTTACTGCATACATCAAA came in with a sensor-assay potency score (higher = more potent) of -0.826.

Consider TTTAACAGTGCATTTTCTCGTT, for which the sensor-assay potency score (higher = more potent) worked out at 0.0173.

In the case of TAGCTGTGACACAGCAGTCAAG, the sensor-assay potency score (higher = more potent) was -1.48.

In turn, TCAACAGGAATAGCTATGCTGA yielded a sensor-assay potency score (higher = more potent) of -0.503.

In turn, TTTTCTTCTAGTATCGTCGACT came in with a sensor-assay potency score (higher = more potent) of -0.0154.

Sequence TCTTCTAGTATCGTCGACTTGC gave a sensor-assay potency score (higher = more potent) of 0.0712.

The target of another test is TSC22D3. The description is as above. Particulars: shRNA.
Sequence TTCTTCACCAGATCCATGGCCT returned a sensor-assay potency score (higher = more potent) of 0.0668.

Regarding TCTCTCACAGCATACATCAGAT, the sensor-assay potency score (higher = more potent) was -0.863.

For TCGATCTTGTTGTCTATGGCCA, the sensor-assay potency score (higher = more potent) is -0.64.

The sequence TCGTTGATCAGGTAGCAGGGGT came in with a sensor-assay potency score (higher = more potent) of -0.312.

For TTGCCAGGGTCTTCAACAGGGT, the sensor-assay potency score (higher = more potent) is -0.965.

In the case of AACTTCTCCAGCTGCTCTGGGC, the sensor-assay potency score (higher = more potent) is -1.22.

With TGTTCTCACGCTCTAGCTGGGA, the sensor-assay potency score (higher = more potent) is -0.875.

On to ATTGAGGTTCTCAAAGACCAGC, for which the sensor-assay potency score (higher = more potent) was -1.14.

In turn, TTATGCTGTTGAGCTTGTCGGT showed a sensor-assay potency score (higher = more potent) of -0.79.

Regarding TTGTTGTTCTCCCCGCTGCTGC, the sensor-assay potency score (higher = more potent) was -1.15.

The sequence ATGGTCTGGTCGATGTTGCGGT registered a sensor-assay potency score (higher = more potent) of -0.997.

Regarding ATGCTGTTGAGCTTGTCGGTAT, the sensor-assay potency score (higher = more potent) is -1.17.

As for TTGTTGTCTATGGCCACCACGC, the sensor-assay potency score (higher = more potent) is -1.5.

In turn, TTCAGGGCTCAGACAGGACTGG had a sensor-assay potency score (higher = more potent) of -0.708.

In turn, TTGTCTATGGCCACCACGCTGG returned a sensor-assay potency score (higher = more potent) of -0.721.

Sequence TATGCTGTTGAGCTTGTCGGTA showed a sensor-assay potency score (higher = more potent) of -0.561.

Regarding TTCGATCTTGTTGTCTATGGCC, the sensor-assay potency score (higher = more potent) was 0.125.

Sequence TAGGACATCTCTTGGCACCAGC came in with a sensor-assay potency score (higher = more potent) of -0.981.
